These results are taken from the supplement of paper PMC10849652.

Targets with a hit are over-represented here; the source holds about 8,800 in all. About 0.5% of all pairs of compound and target were hits. Values without a mark were called inactive.

Holding throughout (experiment): log2 fold change, soluble protein after heating vs DMSO (PISA); higher = thermal stabilisation; K562 lysate, 10 uM; active = over 0.2 and 3.5 SD of the protein, either way, in both replicates (recomputed)
Compound in test [1]: NCC(=O)Nc1ccc(-n2nc(C(F)(F)F)cc2-c2ccc3c(ccc4ccccc43)c2)cc1
In outline: (§1)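 Log-two fold change in thermal stability relative to solvent controls is reported from duplicates. For each sample, crude K562 extract from dounce-homogenised pellets in PBS pH 7.4 with 1 mM MgCl2, at 1 mg/mL protein, was treated with 10 μM compound for 30 min. Aliquots heated for 3 min across 48°C-58°C were pooled, brought to 0.5% NP-40 at 4°C and cleared at 21,000xg for 90 min. The supernatant was quantified by TMTpro 16plex LC-MS/MS with channel sums equalised.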

Compound in a further test: O=C(CCCCCCC(=O)Nc1ccccc1)NO [vorinostat]
The essentials: as §1

Compound in a further test: O=C(O)c1ccc2c(c1)nc(Nc1cccc(Cl)c1)c1ccncc12 [silmitasertib]
In outline: as §1

Compound in test [2]: O=C1NC(=O)C(c2cnc3ccccn23)=C1c1cn2c3c(cc(F)cc13)CN(C(=O)N1CCCCC1)CC2
In outline: as §1

Compound in a further test: c1cn2cc(-c3ccc4cn[nH]c4c3)nc(Nc3ccc(N4CCOCC4)cc3)c2n1 [entospletinib]
In outline: as §1

Sequence of UniProt P02724 (P02724 whole entry, looked up): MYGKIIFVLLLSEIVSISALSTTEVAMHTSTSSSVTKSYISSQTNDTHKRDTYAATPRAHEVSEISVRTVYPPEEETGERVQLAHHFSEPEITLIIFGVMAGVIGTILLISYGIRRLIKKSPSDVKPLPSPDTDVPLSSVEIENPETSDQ
Sequence of UniProt Q96SY0 (Q96SY0 whole entry, looked up): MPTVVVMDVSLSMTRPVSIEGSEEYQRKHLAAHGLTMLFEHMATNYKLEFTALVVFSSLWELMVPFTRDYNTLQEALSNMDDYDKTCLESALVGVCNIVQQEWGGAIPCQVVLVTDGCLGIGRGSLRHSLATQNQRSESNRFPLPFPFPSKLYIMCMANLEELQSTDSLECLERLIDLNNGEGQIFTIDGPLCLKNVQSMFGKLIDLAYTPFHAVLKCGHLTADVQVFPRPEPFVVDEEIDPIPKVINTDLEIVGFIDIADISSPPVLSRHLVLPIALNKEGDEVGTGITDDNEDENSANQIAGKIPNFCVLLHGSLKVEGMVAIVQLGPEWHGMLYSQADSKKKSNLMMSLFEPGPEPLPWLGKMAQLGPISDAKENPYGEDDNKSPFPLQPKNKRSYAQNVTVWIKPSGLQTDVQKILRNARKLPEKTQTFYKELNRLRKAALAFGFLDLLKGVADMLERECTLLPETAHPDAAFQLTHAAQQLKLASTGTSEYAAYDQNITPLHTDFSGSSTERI
Sequence of UniProt Q9Y5Q8 (Q9Y5Q8 whole entry, looked up): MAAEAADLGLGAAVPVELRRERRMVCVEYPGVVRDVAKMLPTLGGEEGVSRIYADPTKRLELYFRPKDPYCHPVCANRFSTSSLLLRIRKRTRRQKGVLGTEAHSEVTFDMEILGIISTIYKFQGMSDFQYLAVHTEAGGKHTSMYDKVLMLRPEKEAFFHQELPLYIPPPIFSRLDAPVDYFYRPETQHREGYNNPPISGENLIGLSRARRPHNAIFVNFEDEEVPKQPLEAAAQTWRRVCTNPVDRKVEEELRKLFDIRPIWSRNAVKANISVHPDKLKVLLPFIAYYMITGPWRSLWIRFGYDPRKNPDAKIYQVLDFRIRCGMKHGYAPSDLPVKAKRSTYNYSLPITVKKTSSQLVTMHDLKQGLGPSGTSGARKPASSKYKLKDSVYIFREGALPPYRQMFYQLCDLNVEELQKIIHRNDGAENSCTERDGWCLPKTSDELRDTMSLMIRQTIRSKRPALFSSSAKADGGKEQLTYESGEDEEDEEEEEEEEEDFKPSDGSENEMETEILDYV
Sequence of UniProt Q9NVR2 (Q9NVR2 whole entry, looked up): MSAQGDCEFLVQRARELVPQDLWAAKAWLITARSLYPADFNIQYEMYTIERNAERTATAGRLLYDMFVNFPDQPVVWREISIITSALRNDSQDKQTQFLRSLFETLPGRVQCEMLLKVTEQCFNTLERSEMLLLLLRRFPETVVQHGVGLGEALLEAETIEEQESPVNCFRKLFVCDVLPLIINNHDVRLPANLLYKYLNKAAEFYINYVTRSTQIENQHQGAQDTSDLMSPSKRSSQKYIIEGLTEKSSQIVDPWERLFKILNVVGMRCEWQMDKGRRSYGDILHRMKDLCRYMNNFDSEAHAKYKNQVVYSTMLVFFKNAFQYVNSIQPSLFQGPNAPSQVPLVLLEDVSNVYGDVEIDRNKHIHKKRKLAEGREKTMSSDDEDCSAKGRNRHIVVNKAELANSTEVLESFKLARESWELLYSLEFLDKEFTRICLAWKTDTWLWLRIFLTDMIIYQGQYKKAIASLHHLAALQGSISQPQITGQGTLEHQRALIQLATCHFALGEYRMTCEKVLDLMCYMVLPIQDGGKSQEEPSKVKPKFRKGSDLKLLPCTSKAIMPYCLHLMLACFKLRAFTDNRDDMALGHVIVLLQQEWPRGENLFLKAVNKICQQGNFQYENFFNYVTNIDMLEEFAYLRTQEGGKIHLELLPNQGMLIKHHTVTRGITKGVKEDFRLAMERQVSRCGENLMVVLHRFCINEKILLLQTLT
Sequence of UniProt Q01581 (Q01581 whole entry, looked up): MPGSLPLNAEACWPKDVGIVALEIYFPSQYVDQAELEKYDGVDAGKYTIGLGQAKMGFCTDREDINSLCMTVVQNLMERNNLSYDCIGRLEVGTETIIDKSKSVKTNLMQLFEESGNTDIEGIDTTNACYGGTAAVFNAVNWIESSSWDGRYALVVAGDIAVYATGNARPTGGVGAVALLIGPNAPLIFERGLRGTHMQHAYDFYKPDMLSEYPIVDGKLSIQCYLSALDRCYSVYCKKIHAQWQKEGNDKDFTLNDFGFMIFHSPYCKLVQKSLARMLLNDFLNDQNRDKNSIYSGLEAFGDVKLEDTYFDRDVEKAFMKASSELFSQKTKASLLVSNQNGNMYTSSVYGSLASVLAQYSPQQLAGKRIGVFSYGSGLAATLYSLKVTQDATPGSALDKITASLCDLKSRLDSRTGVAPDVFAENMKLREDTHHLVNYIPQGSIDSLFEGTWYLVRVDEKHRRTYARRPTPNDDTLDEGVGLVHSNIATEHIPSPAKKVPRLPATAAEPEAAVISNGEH
Sequence of UniProt Q9NPR9 (Q9NPR9 whole entry, looked up): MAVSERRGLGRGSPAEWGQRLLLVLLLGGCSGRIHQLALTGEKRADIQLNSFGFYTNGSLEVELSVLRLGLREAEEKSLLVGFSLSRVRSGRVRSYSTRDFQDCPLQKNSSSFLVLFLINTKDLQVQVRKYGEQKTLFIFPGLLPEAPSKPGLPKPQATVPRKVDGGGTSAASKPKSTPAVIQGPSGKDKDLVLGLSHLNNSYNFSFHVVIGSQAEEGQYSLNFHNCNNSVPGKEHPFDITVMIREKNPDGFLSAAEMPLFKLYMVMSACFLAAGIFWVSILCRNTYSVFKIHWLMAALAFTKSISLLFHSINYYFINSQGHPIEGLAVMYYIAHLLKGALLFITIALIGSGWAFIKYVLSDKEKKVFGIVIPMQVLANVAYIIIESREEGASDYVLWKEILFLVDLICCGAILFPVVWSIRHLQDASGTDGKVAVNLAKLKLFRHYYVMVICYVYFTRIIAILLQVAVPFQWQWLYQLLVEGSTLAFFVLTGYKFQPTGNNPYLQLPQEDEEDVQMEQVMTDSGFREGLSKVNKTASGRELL
Sequence of UniProt P12081 (P12081 whole entry, looked up): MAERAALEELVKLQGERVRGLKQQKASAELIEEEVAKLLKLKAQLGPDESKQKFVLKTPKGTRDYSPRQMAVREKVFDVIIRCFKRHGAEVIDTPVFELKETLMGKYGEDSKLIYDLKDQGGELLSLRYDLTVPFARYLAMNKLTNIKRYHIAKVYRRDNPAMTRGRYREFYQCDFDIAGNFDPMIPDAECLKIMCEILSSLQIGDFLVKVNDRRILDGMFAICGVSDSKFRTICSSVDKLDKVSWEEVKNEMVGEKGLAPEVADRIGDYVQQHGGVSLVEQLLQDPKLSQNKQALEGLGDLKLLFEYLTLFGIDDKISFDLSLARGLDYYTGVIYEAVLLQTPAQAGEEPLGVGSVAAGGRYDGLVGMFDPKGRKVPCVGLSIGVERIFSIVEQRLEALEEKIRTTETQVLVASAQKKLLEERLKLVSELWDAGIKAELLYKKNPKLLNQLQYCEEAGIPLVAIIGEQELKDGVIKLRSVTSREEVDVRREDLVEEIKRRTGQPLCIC
Sequence of UniProt P52655 (P52655 whole entry, looked up): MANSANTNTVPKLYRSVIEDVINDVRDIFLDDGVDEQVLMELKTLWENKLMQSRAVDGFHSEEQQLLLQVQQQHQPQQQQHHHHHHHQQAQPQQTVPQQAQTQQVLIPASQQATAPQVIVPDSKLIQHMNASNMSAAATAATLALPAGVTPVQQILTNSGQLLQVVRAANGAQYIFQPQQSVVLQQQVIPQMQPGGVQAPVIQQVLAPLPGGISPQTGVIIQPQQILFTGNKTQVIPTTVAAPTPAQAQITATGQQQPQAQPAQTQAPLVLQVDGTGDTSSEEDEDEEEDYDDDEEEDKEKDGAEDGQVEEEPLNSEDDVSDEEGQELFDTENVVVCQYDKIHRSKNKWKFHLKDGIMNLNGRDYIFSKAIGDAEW

With HARS (UniProt P12081), the log2 fold change in test [1] is -0.031; with vorinostat, -0.003; with silmitasertib it was 0.02; in test [2] it was -0.054; in the test with entospletinib, 0.001.
As for GTF2A1 (UniProt P52655), the log2 fold change was -0.029 in test [1]; 0.094 in the test with vorinostat; -0.043 with silmitasertib; 0.052 in test [2]; 0.039 with entospletinib.
For the target GTF3C5 isoform 3 (UniProt Q9Y5Q8), the log2 fold change is 0.002 in test [1]; -0.296 (active) in the test with vorinostat; 0.016 in the test with silmitasertib; 0.04 in test [2]; -0.021 in the test with entospletinib.
HMGCS1 (UniProt Q01581): the log2 fold change is 0.018 in test [1]; 0.53 (active) with vorinostat; 0.011 with silmitasertib; 0.013 in test [2]; -0.002 in the test with entospletinib.
With INTS10 (UniProt Q9NVR2), the log2 fold change in test [1] is 0.027; with vorinostat it was -0.438 (active); with silmitasertib, 0.047; in test [2], 0.002; with entospletinib, 0.006.
HDLBP, A0A024R4E5: the log2 fold change was 0.009 in test [1]; -0.427 (active) with vorinostat; -0.013 with silmitasertib; 0.004 in test [2]; 0.009 with entospletinib.
INTS14 (UniProt Q96SY0): the log2 fold change was -0.008 in test [1]; -0.311 (active) in the test with vorinostat; 0.002 with silmitasertib; 0.023 in test [2]; 0.026 with entospletinib.
Regarding GYPA (UniProt P02724), the log2 fold change in test [1] is -0.028; with vorinostat, 0.152; with silmitasertib, -0.097; in test [2], -0.04; with entospletinib, 0.019.
Regarding GPR108 (UniProt Q9NPR9), the log2 fold change is -0.001 in test [1]; -0.024 with vorinostat; 0.001 with silmitasertib; -0.007 in test [2]; -0.008 with entospletinib.
